In PubChem BioAssay AID1345085 (National Center for Advancing Translational Sciences (NCATS), 2018):
Results filed as inconclusive are left out. Unmarked numbers belong to inactive results. Calls of active or inactive are those of the source. Calls come from the whole dose curve; as a rule, active = well fitted cell-killing curve with a large enough effect; inconclusive = small, poorly fitted or top-dose-only effect, or effect the other way; inactive = no such curve, though single readings can be large or run the other way. *1 amine or outer side, *2 acyl side, *3 side chain or, on linkers, in order; H or OH if unused. Where a SMILES comes first, the peptide text is derived from it. Bridges are numbered along the chain shown (N, C = ends). Roman numbers before positions name the chains, in order. [ ]: non-standard residue; d: D form. Actinocin(9to1) = Cc1c2oc3c(C)ccc(C(=O)[*:1])c3nc-2c(C(=O)[*:2])c(N)c1=O; NMeV = CN[C@H](C(=O)O)C(C)C; Sar = CNCC(=O)O

What follows are compounds tested on HeLa (assay: Confirmatory qHTS for gynecologic anti-cancer compounds from libraries of approved drugs and bioactive compounds). Conditions: gynecologic cancer cell panel viability, ATPlite luminescence, 48 h; series mostly up to 57.6 µM; activity change, negative = viability loss: at the top concentration.
In short: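 ATPlite luminescence read-out of cell viability; IC50 from 11-point 1:3 titrations, 57.5 uM to 0.977 nM, 48 h compound exposure at 37 C, 5% CO2. Cells seeded at 1,000/well 16 h before dosing.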
% is set by controls: 0 for no effect and ±100 for the full control effect; potency is the fitted concentration of half-maximal effect.
Note: nearly all actives have a fitted effect of over 55% in size.

Structure (SMILES) | activity change, negative = viability loss | Potency
CCCCN(CCCC)C(=O)CN1C[C@H](c2ccc3c(c2)OCO3)[C@@H](C(=O)O)[C@@H]1c1ccc(OC)cc1 | 11.9% | 
C#C[C@]1(O)CC[C@H]2[C@@H]3CCC4=CC(=O)CC[C@@H]4[C@H]3CC[C@@]21CC |  | 3.85 µM (active)
CN(NC(=O)CC(=O)NN(C)C(=S)c1ccccc1)C(=S)c1ccccc1 |  | 0.122 µM (active)
C[C@]12CCC(=O)C=C1CC[C@@H]1[C@@H]2[C@@H](O)C[C@@]2(C)[C@H]1CC[C@]2(O)C(=O)CO | -2.25% | 
CC[C@@]1(O)C(=O)OCc2c1cc1n(c2=O)Cc2cc3cc(O)ccc3nc2-1 |  | 0.968 µM (active)
Cc1cc(C(=O)N2CCN(c3cccc(Cl)c3)CC2)n(-c2ccccc2)n1 |  | 2.17 µM (active)
COc1cc(N2CCC(N3CCN(C)CC3)CC2)ccc1Nc1ncnc(Nc2ccccc2S(=O)(=O)C(C)C)n1 |  | 8.63 µM (active)
Cc1ccc(C(=O)Nc2cccc(C(F)(F)F)c2)cc1-c1ccc2nc(NCCN3CCOCC3)ncc2c1 |  | 7.69 µM (active)
CC(C)C[C@H](NC(=O)[C@H](Cc1ccccc1)NC(=O)c1cnccn1)B(O)O |  | 6.11 µM (active)
COc1ccc(CCC(=O)c2c(O)cc(O[C@@H]3O[C@H](CO)[C@@H](O)[C@H](O)[C@H]3O[C@@H]3O[C@@H](C)[C@H](O)[C@@H](O)[C@H]3O)cc2O)cc1O | 3.93% | 
Cc1cc(C(C)Nc2ccccc2C(=O)O)c2nc(N3CCOCC3)cc(=O)n2c1 (stereo unspecified) |  | 17.2 µM (active)
Nc1nc(=S)c2[nH]cnc2[nH]1 |  | 2.43 µM (active)
CNC(=O)c1ccccc1Nc1nc(Nc2ccc(N3CCOCC3)cc2OC)ncc1Cl |  | 0.769 µM (active)
CC(Oc1cc(-n2cnc3ccc(CN4CCN(C)CC4)cc32)sc1C(N)=O)c1ccccc1C(F)(F)F (stereo unspecified) |  | 2.43 µM (active)
COc1cc(N2CCC(N(C)C)CC2)ccc1Nc1ncc(Cl)c(Nc2ccccc2P(C)(C)=O)n1 |  | 1.37 µM (active)
OCc1ccc(-c2ccc(-c3ccc(CO)s3)o2)s1 | 0.688% [at 19.5 µM] | 
CN(C[C@@H]1COCCO1)S(=O)(=O)Nc1ccc2ccc3ncc(-c4cnn(C)c4)cc3c(=O)c2c1 |  | 5.44 µM (active)
O=C(O)c1ccc(Nc2ncc3c(n2)-c2ccc(Cl)cc2C(c2c(F)cccc2F)=NC3)cc1 |  | 7.69 µM (active)

Structure (SMILES) | activity change, negative = viability loss | Potency
COc1cccc2cc(-c3nc(C4CCC(C(=O)O)CC4)n4ncnc(N)c34)[nH]c12 (stereo unspecified) |  | 4.85 µM (active)
COCCOc1ccc2c(c1)ncn2-c1ccc2cccc(N3CCC(N)CC3)c2n1 |  | 12.2 µM (active)
COc1cccc2c1C(=O)c1c(O)c3c(c(O)c1C2=O)C[C@@](O)(C(=O)CO)C[C@@H]3O[C@H]1C[C@H](N)[C@H](O[C@@H]2CCCCO2)[C@H](C)O1 |  | 12.2 µM (active)
COc1cc(Nc2c(C#N)cnc3cc(OCCCN4CCN(C)CC4)c(OC)cc23)c(Cl)cc1Cl |  | 27.3 µM (active)
Cc1cnc(Nc2ccc(F)cc2Cl)nc1-c1c[nH]c(C(=O)NC(CO)c2cccc(Cl)c2)c1 (stereo unspecified) |  | 9.68 µM (active)
COc1cc2nccc(Oc3ccc(NC(=O)Nc4cc(C)on4)c(Cl)c3)c2cc1OC |  | 15.3 µM (active)
Nc1ncnc2c1ncn2[C@@H]1O[C@H](CO)C[C@H]1O | 2.12% | 
CC(C)Nc1cc(-c2c[nH]c(C(=O)N[C@H](CO)c3cccc(Cl)c3)c2)c(Cl)cn1 |  | 21.7 µM (active)
CNCc1ccc(-c2[nH]c3cc(F)cc4c3c2CCNC4=O)cc1 | -7.25% | 
O=c1c(-c2ccc(O)cc2)coc2cc(O)cc(O)c12 |  | 12.2 µM (active)
O=C(c1ccc(/C=C/c2n[nH]c3ccccc23)cc1)N1CCNCC1 |  | 3.43 µM (active)
NC(=O)Nc1cc(-c2cccc(F)c2)sc1C(=O)NC1CCCNC1 (stereo unspecified) |  | 1.22 µM (active)
O=C(CCCCCCC(=O)Nc1ccccc1)NO |  | 3.43 µM (active)
Cc1c2oc3c(C)ccc(C(=O)N[C@@H]4C(=O)N[C@H](C(C)C)C(=O)N5CCC[C@H]5C(=O)N(C)CC(=O)N(C)[C@@H](C(C)C)C(=O)O[C@@H]4C)c3nc-2c(C(=O)N[C@@H]2C(=O)N[C@H](C(C)C)C(=O)N3CCC[C@H]3C(=O)N(C)CC(=O)N(C)[C@@H](C(C)C)C(=O)O[C@@H]2C)c(N)c1=O (I: T[dV]P[Sar][NMeV] / II: T[dV]P[Sar][NMeV]; ester I:1-I:C, II:1-II:C; linker I:N-II:N via Actinocin(9to1)) |  | 0.863 µM (active)
CC[C@@]1(O)C(=O)OCc2c1cc1n(c2=O)Cc2cc3c(CN(C)C)c(O)ccc3nc2-1 |  | 8.63 µM (active)
COc1cc(C(=O)N2CCC(N3CCN(C)CC3)CC2)ccc1Nc1ncc2c(n1)N(C)c1ccccc1C(=O)N2C |  | 17.2 µM (active)
Nc1ccccc1NC(=O)c1ccc(CNC(=O)OCc2cccnc2)cc1 |  | 4.32 µM (active)
C=CC(=O)Nc1cc2c(Nc3ccc(F)c(Cl)c3)ncnc2cc1OCCCN1CCOCC1 |  | 27.3 µM (active)
